Screening results (PubChem)
KCNQ2 pot: enhances the rat KCNQ2 potassium channel; O88943; CHO-K1 KCNQ2, FluxOR thallium flux fluorescence; active compounds read high; B-score at 10 µM; 0.54% of 310,000 active; AID 2239;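 active = fluorescence ratio B-score at least 3 SD of library B-scores, with initial fluorescence B-score within 3 of them, cut at about 5.3 in these data; same plate scores as AID 2156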;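 note: B-score of peak minus minimum over baseline fluorescence ratio after K+ and Tl+ stimulus; positive B-score means potentiation of KCNQ2 with more thallium influx and brighter signal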
Target sequence (O88943 whole entry, looked up): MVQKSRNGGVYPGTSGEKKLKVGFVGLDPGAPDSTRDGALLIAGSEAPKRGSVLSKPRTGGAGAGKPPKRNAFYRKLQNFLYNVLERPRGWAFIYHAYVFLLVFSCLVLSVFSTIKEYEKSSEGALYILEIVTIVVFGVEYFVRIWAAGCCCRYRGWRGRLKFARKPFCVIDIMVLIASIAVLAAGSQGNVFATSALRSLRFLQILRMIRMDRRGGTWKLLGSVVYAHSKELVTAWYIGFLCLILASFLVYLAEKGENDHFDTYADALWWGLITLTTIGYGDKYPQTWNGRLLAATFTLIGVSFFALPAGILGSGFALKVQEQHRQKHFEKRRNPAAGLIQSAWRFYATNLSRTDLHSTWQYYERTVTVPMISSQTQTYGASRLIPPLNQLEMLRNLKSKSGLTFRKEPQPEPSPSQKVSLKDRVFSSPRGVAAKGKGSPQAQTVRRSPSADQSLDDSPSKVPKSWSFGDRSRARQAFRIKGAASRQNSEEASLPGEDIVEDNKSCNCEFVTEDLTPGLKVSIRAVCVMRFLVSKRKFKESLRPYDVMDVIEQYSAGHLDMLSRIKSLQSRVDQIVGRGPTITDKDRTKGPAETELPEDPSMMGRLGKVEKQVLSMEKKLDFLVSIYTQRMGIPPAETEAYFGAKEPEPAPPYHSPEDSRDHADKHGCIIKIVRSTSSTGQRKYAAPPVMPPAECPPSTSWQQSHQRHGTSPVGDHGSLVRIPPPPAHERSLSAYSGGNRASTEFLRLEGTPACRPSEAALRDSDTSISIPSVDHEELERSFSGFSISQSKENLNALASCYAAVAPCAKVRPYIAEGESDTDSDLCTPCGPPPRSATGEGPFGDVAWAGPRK
KCNQ2 block: blocks the rat KCNQ2 potassium channel. CHO-K1 KCNQ2, FluxOR thallium flux, 20 min; active compounds read low. B-score at 10 µM. 1.1% of 310,000 active. AID 2156;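 active = fluorescence ratio B-score at most minus 3 library SDs, with starting brightness B-score within 2 library SDs, cut at about -5.5 in these data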
KCNQ2 block conf: rat KCNQ2 channel inhibition, confirmatory screen | KCNQ2-expressing cells, thallium flux; active compounds read low | activity change, negative = inhibition, % at 10 µM | 57% of 1,000 active | AID 493025 | shares compounds with KCNQ2 block;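 note: 0% = vehicle wells and values are ratio percent relative to vehicle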
KCNQ1 spec: human KCNQ1 activity in KCNQ2 inhibitor specificity screen | shares compounds with KCNQ2 block | KCNQ1-expressing cells, FluxOR thallium flux fluorescence; active compounds read low | activity change, negative = inhibition, % at 10 µM | 15% of 1,000 active | AID 493026;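 active = activity change at least 3 SD of negative controls below their mean in both duplicate wells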;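 note: CHO cells stably transfected with KCNQ1 and depolarized by potassium stimulus; peak minus minimum fluorescence over baseline after thallium addition; 0% = vehicle negative control and -100% = blank without thallium stimulus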
CHO Tl ctr: counter-screen for KCNQ2 inhibitors: effect in parental CHO cells. activity change, % at 10 µM. thallium flux counter-screen; active compounds read low. 14% of 1,000 active. shares compounds with KCNQ2 block. AID 493029;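 note: 0% = vehicle negative controls with stimulus buffer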
KCNQ2 inh confirm: blocks rat KCNQ2 current in automated patch clamp | calls only at 10 µM | shares compounds with KCNQ2 block | AID 588531 | KCNQ2-expressing cells | 49% of 550 active
The depositor's hits bear a star; i = inactive; nt = no result shown; + = active, no number. This is a sample that favours compounds with a hit; in the whole collection about 1.6% have one here. Unless noted, the rule behind the calls is not given here.

SMILES | KCNQ2 pot | KCNQ2 block | KCNQ2 block conf | KCNQ1 spec | CHO Tl ctr | others
CC(C)(C)n1nnnc1C(c1ccc(C#N)cc1)N1CCCC2(CCCCC2)C1 (centres undefined) | -7.1 | -7.1* | -37%* | -38%* | -37%* | KCNQ2 inh confirm=i
CC(C)(C)n1nnnc1C(c1cccs1)N(Cc1ccc(Cl)cc1)CC1CCCO1 (centres undefined) | -9.9 | -9.9* | i | i | i
O=C(COC(=O)c1cc(-c2ccco2)nc2ccccc12)NCc1ccccc1 | -6.9 | -6.9* | i | i | i
Fc1cccc(Cl)c1CSc1nnc(CNc2ccccc2)o1 | nt | i | nt | nt | nt
O=C(c1ccco1)N(CCC(c1ccccc1)c1ccco1)Cc1ccccc1 (centres undefined) | -7.7 | -7.7* | -26%* | i | i | KCNQ2 inh confirm=+
Cc1ccc2nc3c(c(Nc4cccc(O)c4)c2c1)CCC3 | 0.14 | i | nt | nt | nt
O=C(CCCc1ccccc1)N=C1SC2CS(=O)(=O)CC2N1c1ccccc1F (centres undefined) | 0.85 | i | nt | nt | nt
CN(CC(=O)Nc1ccc(Cl)cc1)C(=O)Cc1c(F)cccc1Cl | nt | i | nt | nt | nt
CC(C)(C)c1cc(C(c2cccnc2)N2CCN(CCO)CC2)cc(C(C)(C)C)c1O (centres undefined) | -9.2 | -9.2* | -26%* | i | i | KCNQ2 inh confirm=i
Cc1onc(-c2ccccc2)c1C(=O)Nc1nc(-c2ccccc2)cs1 | -7.2 | -7.2* | i | i | i
Cc1ccc(NC(=O)COc2cccc(C)c2C)cc1S(=O)(=O)N1CCCCCC1 | -8.8 | -8.8* | -36%* | -32%* | -24%* | KCNQ2 inh confirm=i
CCOC(=O)c1ccc(NC(=O)COc2ccc(CNCCO)cc2OCC)cc1 | 0.04 | i | nt | nt | nt
O=C(COc1ccc(F)cc1)N(c1ccccn1)C1CCCCC1 | -6.8 | -6.8* | -28%* | i | i | KCNQ2 inh confirm=+
CCOc1cc(CNC2CCCC2)ccc1OCc1ccccc1Cl | nt | i | nt | nt | nt
Cc1ccc(-c2ccc(C(=O)O)[nH]2)cc1 | nt | i | nt | nt | nt
NC(=O)CSc1ccc(-c2ccc(F)cc2)nn1 | 0.15 | i | nt | nt | nt
Cc1cccc2cc(C(c3nnnn3Cc3ccccc3)N3CCN(C)CC3)c(=O)[nH]c12 (centres undefined) | nt | i | nt | nt | nt
COc1cc2c(cc1NC(=O)c1ccc(C(C)(C)C)cc1)CCCC2 | -7.2 | -7.2* | i | i | i
CS(=O)(=O)N(CC(=O)N1CCc2ccccc2C1)Cc1ccc(F)cc1 | nt | i | nt | nt | nt
CC1CCN(CCCn2c(SCC(=O)Nc3ccccc3Cl)nc3ccccc3c2=O)CC1 | nt | i | nt | nt | nt
CCOc1ccc(N2C(=O)CC(N(Cc3ccco3)C(C)=O)C2=O)cc1 (centres undefined) | nt | i | nt | nt | nt
CCC1C(=NO)C(CC)C(c2ccccc2)NC1c1ccccc1 (centres undefined) | -9.4 | -9.4* | -39%* | i | i | KCNQ2 inh confirm=i
OC(CNCc1ccc(Cl)cc1)(c1ccccc1)c1ccc(F)cc1 (centres undefined) | -7.2 | -7.2* | -33%* | -34%* | -32%* | KCNQ2 inh confirm=i
CN(C)C(=O)c1ccc(NC(=O)COc2ccc([N+](=O)[O-])cc2)cc1 | nt | i | nt | nt | nt
COc1ccc(S(=O)(=O)N2CCCCCC2)cc1C(=O)N(C)Cc1ccc(Cl)cc1Cl | -8.5 | -8.5* | i | i | i
SMILES | KCNQ2 pot | KCNQ2 block | KCNQ2 block conf | KCNQ1 spec | CHO Tl ctr | others
CC(C)c1ccc(N2C(=NC(=O)C3CC3)SC3CS(=O)(=O)CC32)cc1 (centres undefined) | 0.73 | i | nt | nt | nt
COc1ccc(CN2CCN(Cc3cc4ccccc4o3)CC2CCO)c(F)c1 (centres undefined) | nt | i | nt | nt | nt
COc1ccccc1N1CCN(C(=O)C(Cc2ccccc2)NC(=O)C2CCCCC2)CC1 (centres undefined) | -7.4 | -7.4* | -33%* | i | i | KCNQ2 inh confirm=+
CC(=O)Nc1ccc(C2NC(=O)CCC2[N+](=O)[O-])cc1 (centres undefined) | 0.25 | i | nt | nt | nt
CN(C)C(=O)c1cc(C(=O)c2ccccc2Br)c[nH]1 | 1.1 | i | nt | nt | nt
Cc1ccc(N(C)S(=O)(=O)c2cc(-c3cnc(C4CC4)o3)ccc2C)cc1 | -7.2 | -7.2* | -15%* | i | i | KCNQ2 inh confirm=i
COc1cc(/C=C/C(=O)NCCN2CCOCC2)cc(OC)c1OC | 0.24 | i | nt | nt | nt
CC1CCN(c2ccc(C(=O)NCc3cccs3)cn2)CC1 | nt | i | nt | nt | nt
COc1ccc(CSC(=N)N)cc1[N+](=O)[O-] | 0.48 | i | nt | nt | nt
CCCCn1c(N)c(N(CC)C(=O)c2ccc(C#N)cc2)c(=O)[nH]c1=O | nt | i | nt | nt | nt
COc1ccc(NC(=O)C2=C(C)Nc3nc(CCCO)nn3C2c2ccc(OC)c(OC)c2)cc1 (centres undefined) | nt | i | nt | nt | nt
C[C@H](NC(=O)N1CCC(Cc2ccccc2)CC1)C(=O)O | nt | i | nt | nt | nt
CC(OC(=O)c1nc(-c2ccccc2)n(-c2ccccc2)n1)C(=O)Nc1cc(Cl)cc(Cl)c1 (centres undefined) | -6.9 | -6.9* | i | i | i
O=C(/C=C/c1ccco1)NC(=S)Nc1ccccc1N1CCOCC1 | -7.2 | -7.2* | i | i | i
CC1CN(c2ccccc2)CCN1C(=O)c1cc(COc2c(F)cccc2F)on1 (centres undefined) | 1.3 | i | nt | nt | nt
O=C(NCc1ccc2c(c1)OCO2)C1CCN(S(=O)(=O)c2cccs2)CC1 | 1.1 | i | nt | nt | nt
CCCCNC(=O)Cn1c2c(c(-c3ccccc3Cl)cc1=O)CCC2 | 0.07 | i | nt | nt | nt
CN1C(=O)CC(N2CCN(c3ccc(Cl)c(Cl)c3)CC2)C1=O (centres undefined) | nt | i | nt | nt | nt
NNC(=O)c1c[nH]c2ccc(OCc3ccccc3)cc12 | 1.2 | i | nt | nt | nt
CCOC(=O)C[C@H]1c2ccccc2S(=O)(=O)N1C1CC1 | 0.7 | i | nt | nt | nt
C=C(C)CN1CCN(S(=O)(=O)c2ccc(C)c(N(C)S(=O)(=O)c3ccc(C)cc3)c2C)CC1 | -8.5 | -8.5* | -32%* | -32%* | -25%* | KCNQ2 inh confirm=i
CCC(Oc1ccccc1)C(=O)Nc1nnc(S(=O)(=O)N2CCCC2)s1 (centres undefined) | nt | i | nt | nt | nt
O=C1NC(=O)/C(=C\c2ccc(OCc3cccc([N+](=O)[O-])c3)cc2)N1 | 0.64 | i | nt | nt | nt
Cc1nc2ccc(NC(=O)c3cccc(S(=O)(=O)N(C)c4ccccc4)c3)cc2s1 | nt | i | nt | nt | nt
Cc1cccc(NC(=O)CCC(=O)N/N=C/c2ccco2)c1 | nt | i | nt | nt | nt
Cc1onc(-c2ccccc2Cl)c1C(=O)Nc1ccc(N2CCOCC2)cc1 | nt | i | nt | nt | nt
CN(Cc1ccccc1)C(=O)CSc1nc2ccccc2c(=O)n1Cc1ccco1 | nt | i | nt | nt | nt
Cc1cccc(C)c1NCC(=O)N1CCN(Cc2ccccc2)CC1 | 0.94 | i | nt | nt | nt
